Assay outcomes as filed in PubChem BioAssay.
The sample as a whole holds a higher share of hits than the screen did.
Vaccinia Venus: vaccinia inhibition (Venus reporter); Vaccinia virus Venus reporter expression, fluorescence; Potency, µM (series often up to 36.5 µM), for the others: at the top dose activity change, negative = inhibition, hits mostly inhibitors; 330,000 compounds, 0.46% hits; calls by dose curve; tested in A549 cells; also: potency is read from the fitted curve at half-maximal effect; % is scaled to controls: 0 for no effect and ±100 for the full control effect; nearly all actives have a fitted effect of over 30% in size
Marburg entry inh: inhibitors of Marburg virus binding or cell entry; AID 540276; Marburg virus pseudotyped entry inhibition, cell reporter; Potency, µM (top dose mostly 37.8 µM), without a hit: at the highest dose activity change, negative = inhibition, actives largely listed as inhibitors; 300,000 compounds, 1.8% hits; calls by dose curve; tested in HEK293 cells; also: potency is read from the fitted curve at half-maximal effect; % is scaled to controls: 0 for no effect and ±100 for the full control effect
Shiga toxin inh: inhibitors of Shiga toxin in Vero cells | 290,000 compounds, 9.2% hits | inhibition, % at 38.7 µM | Vero cells, Shiga toxin protein synthesis inhibition reporter; in the data active = inhibition mostly above about 28%, no sharp cut-off; inactive = mostly below about 43%; also: 0% is about no effect
Cycloheximide cs: affects cycloheximide protein synthesis inhibition readout, counter-screen; cell reporter, cycloheximide protein synthesis inhibition counterscreen; max response, %; 300,000 compounds, 12% hits; in the data active = max response mostly above about 13%, no sharp cut-off; inactive = mostly below about 14%; also: read at 38.3 µM for the half of the compounds with a filed dose; 0% is about no effect
LASV entry inh: Lassa virus entry inhibition; Potency, µM (titrated, usually from 37.9 µM), without a hit: at the highest dose activity change, negative = inhibition, hits mostly inhibitors; 300,000 compounds, 1.2% hits; AID 540256; Lassa virus pseudotype entry inhibition, cell reporter; calls by dose curve; tested in HEK293 cells; also: potency is read from the fitted curve at half-maximal effect; % is scaled to controls: 0 for no effect and ±100 for the full control effect; nearly all actives have a fitted effect of over 50% in size
VACV mCherry inh: vaccinia inhibition (mCherry reporter); Vaccinia virus mCherry reporter infection, fluorescence; Potency, µM (highest dose often 36.5 µM), for the others: top-dose activity change, negative = inhibition, most hits filed as inhibitors; 310,000 compounds, 0.63% hits; calls by dose curve; tested in A549 cells; also: potency is read from the fitted curve at half-maximal effect; % is scaled to controls: 0 for no effect and ±100 for the full control effect; nearly all actives have a fitted effect of over 35% in size
An asterisk follows results filed as active; i = inactive; ? = inconclusive; / = no result shown; ! = not active in a repeat; [ ] = another dose, or the depositor's remark.

SMILES	Vaccinia Venus	Marburg entry inh	Shiga toxin inh	Cycloheximide cs	LASV entry inh	VACV mCherry inh
Cc1cccc(OCC(=O)OC(C)C(=O)Nc2ccc(S(=O)(=O)N3CCCCC3)cc2)c1 (stereo not given)	-15.0%	7.9%	/	/	?	-12.9%
O=C(CSc1nc2c(sc3ccccc32)c(=O)n1CCCN1CCOCC1)NCC1CCCO1 (stereo not given)	-4.4%	?	-9.3	-1.8	?	-9.0%
CS(=O)(=O)N1N=C(c2cccs2)CC1c1ccccc1O (stereo not given)	-5.8%	-0.9%[46.1 µM]	-4.6	-1.8	-5.8%	-7.5%
CCOc1ccc2[nH]c(=O)c(C(c3nnnn3C3CCCCC3)N3CCN(C)CC3)cc2c1 (stereo not given)	/	10.6%	-3.5	-4.0	-4.6%	/
CC(=O)Nc1ccc(NC(=O)CSc2nc3ccccc3c(=O)n2CCCN2CCOCC2)cc1	-20.6%	2.9%	/	/	8.1%	-19.4%
Oc1ccccc1C(Nc1nccs1)c1ccc2cccnc2c1O (stereo not given)	?	11.6µM*	4.5	0.0	7.3µM*	8.91µM*
Cc1ccc(-c2nc(=S)c3c(n2Cc2ccco2)CC(C)(C)OC3)cc1	/	13µM*	18.4	7.0	-18.4%	/
Oc1cc2c(cc1O)[C@H]1c3ccccc3CN[C@@H]1CC2	-7.3%	/	-13.0	-2.9	/	i
COc1cccc(O[C@H]2C=C[C@@H](c3ccccc3)O[C@H]2CO)c1	/	4.1%[14.2 µM]	/	/	/	/
COc1ccc(NC(=O)NN2CCN(C)CC2)cc1OC	/	/	20.8*	26.7*	/	/
CCCCOC(=S)NC(=O)c1sc2ccccc2c1Cl	/	-3.0%	36.4	21.7	/	/
CCOc1ccc2nc(NC(=O)CCn3cccc3)sc2c1	-11.6%	/	85.6*	29.5*	/	-29.5%
O=C(NCC(c1ccc2c(c1)OCO2)N1CCN(c2ccccc2)CC1)c1ccccc1F (stereo not given)	-23.5%	/	/	/	-22.5%[46.1 µM]	-17.2%
COc1ccc(/C=C/c2nc3ccccc3c(=O)n2-c2cccc(C(F)(F)F)c2)cc1	-21.2%	/	/	/	11.2%[46.1 µM]	-24.8%
CCOc1ccc(/C=N/NC(=O)Cc2cccs2)cc1	-22.6%	?	91.1*	43.7*	?	-21.1%
O=c1[nH]c2ccccc2n1CCCN1CCC(n2c(=O)[nH]c3cc(Cl)ccc32)CC1	-20.0%	11.2µM*!	13.0	4.0	?	-27.4%
CCN(Cc1ccccc1)c1ccc(/C=C(\C#N)c2ccccn2)cc1	-13.9%	-18.2%	98.2*	55.6*	17.7%	-13.3%
COc1cc(=O)n2c(c1C(=O)NC(C)c1ccco1)CCN(Cc1ccccc1C(F)(F)F)CC2 (stereo not given)	-6.5%	/	/	/	/	-13.0%
CC(=O)Nc1sc(C)c(C)c1C(=O)OCCOc1ccccc1	-0.5%	?	113.4*	47.9*	?	-7.5%
Cc1ccc(NC(=O)c2sc3nc(C)nc(N4CCN(c5ccccn5)CC4)c3c2C)c(C)c1	-1.0%	11.2µM*	-3.4	-4.2	-26.5%	-3.0%
COC(=O)c1cc(/C=C/c2ccccc2)[nH]n1	/	/	25.4*	20.4*	/	/
COCCn1c(=O)[nH]c2cc(C(=O)OC)ccc2c1=O	/	4.4%	-4.1	1.5	13.9%	/
c1ccc(Cc2nn3c(COc4ccccc4)nnc3s2)cc1	-1.8%	10.6%	60.2*	13.2*	-13.4%	i
Cc1ccc(C(=O)Nc2nc3ccccc3n2CCN2CCCC2)cc1	?	?	103.6*	38.2*	9.6%	/
Cc1cc(C)n2nc(-c3cccnc3)nc2n1	-1.6%	8.2%	2.8	1.8	1.7%	/
SMILES	Vaccinia Venus	Marburg entry inh	Shiga toxin inh	Cycloheximide cs	LASV entry inh	VACV mCherry inh
NS(=O)(=O)OCC1CCCCC1	-6.5%	/	-4.0	-2.9	/	-7.1%
O=C(Nc1cccc(-c2cnc3ccccc3n2)c1)c1ccncc1	-25.4%	-17.1%[46.1 µM]	35.9	23.4*	2.0%	i
CCC(=O)N1CCc2cc(S(=O)(=O)NC(CC(C)C)C(=O)NCc3cccc(OC)c3)ccc21 (stereo not given)	-8.5%	-17.9%[46.1 µM]	/	/	-2.6%[46.1 µM]	-5.4%
Cc1ccccc1NC(=S)N(CCN1CCOCC1)Cc1ccccc1F	-2.3%	?	-8.3	5.7	6.9%	-9.8%
CN(C)c1ccc2c(c1)OC(N)=C(C#N)C2c1cccc(F)c1 (stereo not given)	/	2.06µM*	-5.2	-3.7	?	/
CCC(C)(C)c1ccc(OCCCC[n+]2ccc(C)cc2)c(C(C)(C)CC)c1	/	20.6µM*	-20.9	-5.2	?	/
O=C(Nc1ccccc1)Nc1cccn(Cc2c(F)cccc2Cl)c1=O	/	?	95.0*	60.2*	?	/
C[C@@H]1CN([C@H](C)CO)C(=O)Cc2cc(NC(=O)Nc3ccccc3)ccc2O[C@@H]1CN(C)Cc1ccc2c(c1)OCO2	28.2µM*	/	/	/	/	?
CC(c1nccs1)N(C)C(=O)CCc1nnc(-c2ccc(-c3ccccc3)cc2)o1 (stereo not given)	/	/	27.6	26.1*	/	/
Cn1c(=O)c(=O)n(C)c2cc(N3CCOCC3)c(NS(=O)(=O)c3ccc(F)c(Cl)c3)cc21	?	-10.4%[46.1 µM]	-0.9	-1.5	-5.3%[46.1 µM]	11.2µM*
Oc1ccc2c3c1O[C@H]1c4[nH]c5c(c4C[C@@]4(O)[C@@H](C2)N(CC2CC2)CC[C@]314)C[C@]1(O)[C@H]2Cc3ccc(O)c4c3[C@@]1(CCN2CC1CC1)[C@@H]5O4	/	-27.9%	/	/	/	/
Cc1ccc(-c2nc(-c3cccnc3)no2)cc1	-7.5%	-9.4%[46.1 µM]	89.7*	47.9*	?	-17.3%
COc1ncnc2c1ncn2CCCNCc1ccc2c(c1)OCO2	-6.8%	/	/	/	/	i
COc1ccc(C(=O)N2CCCC(c3nc(SCc4ccccn4)ncc3C)C2)cc1F (stereo not given)	?	/	/	/	/	-23.9%
CN(CC(=O)NC1CCCCCC1)S(=O)(=O)c1ccccc1	-9.1%	28.7%	34.1*	11.6*	?	-19.0%
O=[N+]([O-])c1cc(Br)cc(C=Nc2ccc3c(c2)OCO3)c1O	/	/	26.2	2.5	/	/
CC(=O)Nc1ccc(OC(=O)N2CCCCC2)cc1	/	8.0%	79.9	12.2*	-6.3%	/
O=C(C1CCCC1)N1CCN(S(=O)(=O)c2ccc(F)cc2)CC1	0.9%	-11.3%[46.1 µM]	-4.9	6.8	-15.3%	6.4%
O[C@H]1CN(Cc2cccs2)[C@@H](c2ccc(Cl)cc2)C[C@H]1n1cc(C2CC2)nn1	/	/	/	/	-23.7%[46.1 µM]	/
COc1ccc(NC(=O)NN2CCOCC2)cc1OC	-6.3%	-12.4%[14.2 µM]	-6.0	7.9	8.6%	-1.2%
N#Cc1ccccc1CSc1nc2ccc(NC(=O)c3ccccc3C(=O)O)cc2s1	-17.6%	?	79.4*	27.3*	?	-20.1%
NNc1nc2c(F)cccc2s1	-1.4%	?	77.4*	84.2*	-14.7%	i
Cc1cc(/C=C2/NC(=O)N(c3ccccc3)C2=O)c(C)n1C(C)C	0.8%	?	41.0*	40.0*	?	-27.0%
Cc1c(C)c2ccc(O[C@@H]3O[C@H](CO)[C@H](O)[C@H](O)[C@H]3O)cc2oc1=O	/	/	-14.4	8.2	/	/
COc1cc2cc(/C=C/C(=O)c3ccco3)c(Cl)nc2cc1OC	/	?	68.0*	15.6	-6.9%	/
Cc1cc(=O)[nH]c2nc(N)ccc12	-3.4%	/	/	/	/	-13.1%
O=C(N/N=C/c1ccccc1O)C1SCCCS1	/	/	40.0	26.3*	/	/
